This is an account of results in PubChem BioAssay (NCATS).

Results filed as inconclusive are left out. A call without a number means that no potency is given here. Activity calls are given as the source filed them. Calls follow the shape of the dose curve; as a rule, active = well fitted inhibition curve with a large enough effect; inconclusive = small, poorly fitted or top-dose-only effect; inactive = flat fitted curve, though single readings scatter.

Experiment [1] has as its target Glutathione peroxidase 1 (Homo sapiens) (UniProt P07203). Briefly: Primary qHTS Assay for Inhibitors of Recombinant Selenoprotein Glutathione Peroxidase 1 (GPX1) (AID 1845191). The method, boiled down: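 NADPH consumption tracked by fluorescence at 340/450 nm between t=0 and t=15 min, room temperature. Final mix: 10 nM GPX1, 100 nM glutathione reductase, 1 mM GSH, 0.5 mM NADPH, 0.5 mM cumene hydroperoxide, 0.01% BSA; 30 min compound–enzyme preincubation.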
For orientation: In qHTS, concentration-response curves come from the screen itself.

Experiment [2] concerns the target Phospholipid hydroperoxide glutathione peroxidase GPX4 (Homo sapiens) (UniProt P36969). Briefly: Primary qHTS Assay for Inhibitors of Recombinant Selenoprotein Glutathione Peroxidase 4 (GPX4) (AID 1845192). Summed up:
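NADPH consumption followed by fluorescence at 340/450 nm, t=0 and after 15 min at room temperature. Reaction started with cumene hydroperoxide (0.5 mM final) after 30 min compound–GPX4 preincubation; final 200 nM GPX4, 100 nM GR, 1 mM GSH, 0.5 mM NADPH.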
Also: nearly all actives have a fitted effect of over 65% in size.

Glutathione peroxidase 1 (Homo sapiens), sequence (P07203 whole entry, looked up): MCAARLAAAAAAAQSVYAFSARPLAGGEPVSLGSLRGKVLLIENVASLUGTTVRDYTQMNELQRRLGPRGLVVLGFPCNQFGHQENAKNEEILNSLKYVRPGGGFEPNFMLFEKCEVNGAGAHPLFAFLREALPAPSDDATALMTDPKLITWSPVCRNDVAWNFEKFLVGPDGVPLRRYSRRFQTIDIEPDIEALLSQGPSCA
Phospholipid hydroperoxide glutathione peroxidase GPX4 (Homo sapiens), sequence (P36969 whole entry, looked up): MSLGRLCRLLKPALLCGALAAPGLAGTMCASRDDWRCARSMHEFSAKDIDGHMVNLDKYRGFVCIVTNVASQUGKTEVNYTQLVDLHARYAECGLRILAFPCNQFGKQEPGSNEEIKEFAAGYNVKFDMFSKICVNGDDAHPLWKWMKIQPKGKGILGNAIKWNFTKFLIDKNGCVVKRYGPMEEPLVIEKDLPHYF

In the case of `COC1=CC(=O)C[C@@H](C)[C@]12Oc1c(Cl)c(OC)cc(OC)c1C2=O`, the Potency entry in experiment [1] and in experiment [2] was “inactive” throughout.

`Cc1c(C(N)=O)cc([N+](=O)[O-])cc1[N+](=O)[O-]`: the Potency entry in experiment [1] and in experiment [2] was “inactive” throughout.

Turning to `CCCCOc1cc(C(=O)NCCN(CC)CC)c2ccccc2n1`, the Potency entry in experiment [1] and in experiment [2] was “inactive” in each case.

Consider `CC(=O)[C@H]1CC[C@H]2[C@@H]3C[C@H](C)C4=CC(=O)CC[C@]4(C)[C@H]3[C@@H](O)C[C@]12C`, for which the Potency result in experiment [1] and in experiment [2] was “inactive” throughout.

Consider `COc1cc(OC)cc(OC)c1`, for which the Potency result in experiment [1] and in experiment [2] was “inactive” in each case.

For the molecule `Cc1cccn2c(=O)c(-c3nnn[nH]3)cnc12`, the Potency entry in experiment [1] and in experiment [2] was “inactive” each time.

In the case of `Oc1c(I)cc(Cl)c2cccnc12`, the Potency entry in experiment [1] and in experiment [2] was “inactive” each time.

With `COc1cc2c(cc1OC)[C@@H]1CC(=O)[C@@H](CC(C)C)CN1CC2`, the Potency entry in experiment [1] and in experiment [2] was “inactive” in each case.

As for `CCCN1CCCC[C@H]1C(=O)Nc1c(C)cccc1C`, the Potency entry in experiment [1] and in experiment [2] was “inactive” each time.

Consider `CCCCCCCCCCCCCCCCOP(=O)([O-])OCC[N+](C)(C)C`, for which the Potency entry in experiment [1] and in experiment [2] was “inactive” in each case.

`O=C(O)CCCCC(=O)O`: the Potency result in experiment [1] and in experiment [2] was “inactive” in each case.

As to `CCCCOc1ccc(C(=O)CCN2CCCCC2)cc1`, the Potency result in experiment [1] and in experiment [2] was “inactive” each time.

As for `Oc1c(I)cc(I)c2cccnc12`, the Potency entry in experiment [1] and in experiment [2] was “inactive” each time.

Consider `CCCCCC=CCC=CCCCCCCCC(=O)OCC`, for which the Potency result in experiment [1] and in experiment [2] was “inactive” each time.

Regarding `N[C@H](Cc1c[nH]c2ccccc12)C(=O)O`, the Potency result in experiment [1] and in experiment [2] was “inactive” each time.

In the case of `CC(=O)Oc1ccc(C(=C2CCCCC2)c2ccc(OC(C)=O)cc2)cc1`, the Potency entry in experiment [1] and in experiment [2] was “inactive” throughout.

Take `O=C1OC(c2ccc(O)cc2)(c2ccc(O)cc2)c2ccccc21`: the Potency entry in experiment [1] and in experiment [2] was “inactive” throughout.

As for `C[C@H](CCC(=O)O)[C@H]1CC[C@H]2[C@@H]3C(=O)C[C@@H]4CC(=O)CC[C@]4(C)[C@H]3CC(=O)[C@]12C`, the Potency result in experiment [1] and in experiment [2] was “inactive” throughout.

Turning to `CCCC(=O)O[C@]1(C(=O)CO)CC[C@H]2[C@@H]3CCC4=CC(=O)CC[C@]4(C)[C@H]3[C@@H](O)C[C@@]21C`, the Potency entry in experiment [1] and in experiment [2] was “inactive” in each case.

For `CCOC(=O)n1ccn(C)c1=S`, the Potency result in experiment [1] and in experiment [2] was “inactive” in each case.

For `CCOC(=O)OC(C)OC1=C(C(=O)Nc2ccccn2)N(C)S(=O)(=O)c2ccccc21` (stereo unspecified), the Potency entry in experiment [1] and in experiment [2] was “inactive” each time.

`CN(C)CCOc1ccccc1Cc1ccccc1`: the Potency result in experiment [1] and in experiment [2] was “inactive” each time.

As to `C=C1C[C@H]2[C@@H]3C=C(C)C4=CC(=O)CC[C@]4(C)[C@H]3CC[C@]2(C)[C@@]1(OC(C)=O)C(C)=O`, the Potency result in experiment [1] and in experiment [2] was “inactive” each time.

Take `CC1(C)O[C@@H]2[C@@H](CO[C@@]3(COS(N)(=O)=O)OC(C)(C)O[C@@H]23)O1`: the Potency result in experiment [1] and in experiment [2] was “inactive” in each case.

Turning to `Clc1ccc2c(c1)CCc1cccnc1C2=C1CCNCC1`, the Potency result in experiment [1] and in experiment [2] was “inactive” throughout.

Take `NCCCC[C@H](N[C@@H](CCc1ccccc1)C(=O)O)C(=O)N1CCC[C@H]1C(=O)O`: the Potency entry in experiment [1] and in experiment [2] was “inactive” throughout.

For `CCN1CCCC1=O`, the Potency entry in experiment [1] and in experiment [2] was “inactive” throughout.

Turning to `CC1(C)O[C@@H]2C[C@H]3[C@@H]4C[C@H](F)C5=CC(=O)CC[C@]5(C)[C@H]4[C@@H](O)C[C@]3(C)[C@]2(C(=O)CO)O1`, the Potency entry in experiment [1] and in experiment [2] was “inactive” each time.

Regarding `CC(C)(C(=O)c1cccnc1)c1cccnc1`, the Potency result in experiment [1] and in experiment [2] was “inactive” throughout.

For the molecule `CC(=O)OCC(=O)NCCCOc1cccc(CN2CCCCC2)c1`, the Potency result in experiment [1] and in experiment [2] was “inactive” each time.

Consider `C[C@@H]1C[C@H]2[C@@H]3CCC4=CC(=O)C=C[C@]4(C)[C@@]3(F)[C@@H](O)C[C@]2(C)[C@H]1C(=O)CO`, for which the Potency result in experiment [1] and in experiment [2] was “inactive” each time.

In the case of `CN(C)CC/C=C1/c2ccccc2COc2ccc(CC(=O)O)cc21`, the Potency entry in experiment [1] and in experiment [2] was “inactive” in each case.

`CC1(C)O[C@@H]2C[C@H]3[C@@H]4CCC5=CC(=O)CC[C@]5(C)[C@@]4(F)[C@@H](O)C[C@]3(C)[C@]2(C(=O)CCl)O1`: the Potency result in experiment [1] and in experiment [2] was “inactive” in each case.

With `CCC(=O)c1c(O)cc(O)cc1O`, the Potency entry in experiment [1] and in experiment [2] was “inactive” throughout.

Turning to `c1ccc(CNCCNCc2ccccc2)cc1`, the Potency entry in experiment [1] and in experiment [2] was “inactive” each time.

As for `CCCOC(C(=O)OC1CCN(C)CC1)(c1ccccc1)c1ccccc1`, the Potency result in experiment [1] and in experiment [2] was “inactive” each time.

Turning to `CCN(CCCCOC(=O)c1ccc(OC)c(OC)c1)C(C)Cc1ccc(OC)cc1` (stereo unspecified), the Potency result in experiment [1] and in experiment [2] was “inactive” throughout.

Regarding `CN(C(=O)CN(CCO)CC(=O)N(C)C(C)(C)Cc1ccccc1)C(C)(C)Cc1ccccc1`, the Potency result in experiment [1] and in experiment [2] was “inactive” each time.
